Source: PubChem BioAssay (NCATS)
Results filed as inconclusive are left out. Entries that show only a call come without a potency. Activity calls are given as the source filed them. The call rests on the fitted dose curve; in most records, active means well fitted inhibition curve with a large enough effect; inconclusive means small, poorly fitted or top-dose-only effect; inactive means flat fitted curve, though single readings scatter.

system: C2A; test: qHTS profiling for inhibitors of Plasmodium falciparum proliferation (AID 504749); further: nearly all actives have a fitted effect of over 60% in size; conditions: P. falciparum in erythrocytes, SYBR Green DNA, 72 h; series mostly up to 12.8 µM
Summary of the method: (§1)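 P. falciparum-infected erythrocytes (0.3% parasitemia, 2.5% hematocrit) incubated with compound 72 h at 37 C, 5% CO2. Parasite DNA detected by SYBR Green after lysis, overnight at room temperature; normalised to 0.29 uM artemisinin and DMSO.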
Potency means the concentration at half of the fitted maximal effect.

Row | SMILES | Potency
1 | CC1(C)S[C@H]2C(NC(=O)[C@@H](N)c3ccc(O)cc3)C(=O)N2[C@@H]1C(=O)O (some centres undefined) | inactive
2 | CN(C)CCc1c[nH]c2ccc(CC3COC(=O)N3)cc12 (centres undefined) | inactive
3 | NC(CCC(=O)N[C@@H](CS)C(=O)NCC(=O)O)C(=O)O (some centres undefined) | 10000 nM (active)
4 | CC(C)Oc1ccc2c(=O)cc(-c3ccccc3)oc2c1 | inactive
5 | CCCCCCCCCc1ccc(OCCOCCOCCOCCOCCOCCOCCOCCOCCO)cc1 | inactive
6 | N[C@@H]1C(O)OC(CO)C(O)C1O (some centres undefined) | inactive
7 | CC(=O)OCC(=O)[C@@]12OC3(CCCC3)OC1CC1C3CCC4=CC(=O)C=C[C@@]4(C)[C@]3(F)C(O)C[C@]12C (some centres undefined) | inactive
8 | C=Cc1c(C)/c2[n-]/c1=C\c1[n-]c(c(CC)c1C)/C=c1\[n-]c3c(c1C)C(=O)C(C(=O)[O-])C=3c1[n-]c(c(C)c1CCC(=O)[O-])\C=2.[Cu].[Na+].[Na+] (centres undefined) | inactive
9 | CC(=O)[C@]1(O)CCC2C3C=C(Cl)C4=CC(=O)C5CC5[C@@]4(C)C3CC[C@]21C (some centres undefined) | inactive
10 | CO[C@]12C(COC(N)=O)C3=C(C(=O)C(C)=C(N)C3=O)N1CC1NC12 (some centres undefined) | 1260 nM (active)
11 | C[C@@]12C=CC(=O)C=C1CCC1C3CC(O)[C@@](O)(C(=O)CO)[C@]3(C)CC(O)[C@]12F (some centres undefined) | inactive
12 | CCC1OC(=O)C(C)[C@@H](O[C@H]2C[C@@](C)(OC)C(O)C(C)O2)C(C)[C@@H](O[C@@H]2OC(C)CC(N(C)C)C2O)[C@@](C)(O)CC(C)C(=O)[C@@H](C)C(O)[C@]1(C)O (some centres undefined) | inactive
13 | CC1C2CCC3C4CC=C5CC(N(C)C)CC[C@@]5(C)C4CC[C@@]32CN1C (some centres undefined) | inactive
14 | CCC(C)C(=O)OC1CC(O)C=C2C=CC(C)C(CCC(O)CC(O)CC(=O)O)C21 (centres undefined) | inactive
15 | OCC1OC(n2cnc3c(=S)nc[nH]c32)C(O)C1O (centres undefined) | inactive

system: CP185; test: as above; conditions: P. falciparum in erythrocytes, SYBR Green DNA, 72 h; series mostly up to 12.8 µM
Summary of the method: as §1

Row | SMILES | Potency
16 | CC1(C)S[C@H]2C(NC(=O)[C@@H](N)c3ccc(O)cc3)C(=O)N2[C@@H]1C(=O)O (some centres undefined) | inactive
17 | CN(C)CCc1c[nH]c2ccc(CC3COC(=O)N3)cc12 (centres undefined) | inactive
18 | CC(C)Oc1ccc2c(=O)cc(-c3ccccc3)oc2c1 | inactive
19 | CCCCCCCCCc1ccc(OCCOCCOCCOCCOCCOCCOCCOCCOCCO)cc1 | inactive
20 | N[C@@H]1C(O)OC(CO)C(O)C1O (some centres undefined) | inactive
21 | CC(=O)OCC(=O)[C@@]12OC3(CCCC3)OC1CC1C3CCC4=CC(=O)C=C[C@@]4(C)[C@]3(F)C(O)C[C@]12C (some centres undefined) | inactive
22 | C=Cc1c(C)/c2[n-]/c1=C\c1[n-]c(c(CC)c1C)/C=c1\[n-]c3c(c1C)C(=O)C(C(=O)[O-])C=3c1[n-]c(c(C)c1CCC(=O)[O-])\C=2.[Cu].[Na+].[Na+] (centres undefined) | inactive
23 | CC(=O)[C@]1(O)CCC2C3C=C(Cl)C4=CC(=O)C5CC5[C@@]4(C)C3CC[C@]21C (some centres undefined) | inactive
24 | CO[C@]12C(COC(N)=O)C3=C(C(=O)C(C)=C(N)C3=O)N1CC1NC12 (some centres undefined) | 708 nM (active)
25 | C[C@@]12C=CC(=O)C=C1CCC1C3CC(O)[C@@](O)(C(=O)CO)[C@]3(C)CC(O)[C@]12F (some centres undefined) | inactive
26 | CCC1OC(=O)C(C)[C@@H](O[C@H]2C[C@@](C)(OC)C(O)C(C)O2)C(C)[C@@H](O[C@@H]2OC(C)CC(N(C)C)C2O)[C@@](C)(O)CC(C)C(=O)[C@@H](C)C(O)[C@]1(C)O (some centres undefined) | inactive
27 | CC1C2CCC3C4CC=C5CC(N(C)C)CC[C@@]5(C)C4CC[C@@]32CN1C (some centres undefined) | inactive
28 | CCC(C)C(=O)OC1CC(O)C=C2C=CC(C)C(CCC(O)CC(O)CC(=O)O)C21 (centres undefined) | inactive
29 | OCC1OC(n2cnc3c(=S)nc[nH]c32)C(O)C1O (centres undefined) | inactive
